BAZ2B block: BAZ2B (human) inhibition. Q9UIF8. AlphaScreen BAZ2B-H3K14Ac peptide displacement. Potency, µM (doses to about 114 µM), for inactives: at the highest dose activity change, negative = inhibition, usual class: inhibitors. 4.4% of 360,000 active. AID 504333; note: potency is the fitted concentration of half-maximal effect; % is set by controls: 0 for no effect and ±100 for the full control effect; nearly all actives have a fitted effect of over 60% in size
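AlphaScreen displacement: compounds (up to 110uM) incubated 30 min at room temperature with a preformed 50 nM BAZ2B/50 nM biotinylated H3K14Ac peptide complex in PBS pH 7.4 with Tween-20. Donor and acceptor beads at 10 ug/mL final added, 20 min light-protected before reading.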
JMJD2A Tudor inh: blocks the human JMJD2A Tudor domain; O75164; AlphaScreen JMJD2A-Tudor / H3K4me3 peptide binding; Potency, µM (series often up to 114 µM), inactives show at the highest dose activity change, negative = inhibition, hits mostly inhibitors; 4.4% of 390,000 active; note: potency is the fitted concentration of half-maximal effect; % is set by controls: 0 for no effect and ±100 for the full control effect; nearly all actives have a fitted effect of over 50% in size
CtBP-E1A blk: CtBP/E1A binding inhibition. AlphaScreen GST-E1A/His-CtBP binding, 1536-well; stronger effect = lower value. activity change, % (test concentration not listed). 0.49% of 340,000 active; in the data active = activity change below about -65%; inconclusive = mostly about -30% to -63%; note: % is set by controls: 0 for no effect and ±100 for the full control effect
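In 5 uL wells, 23 nL compound meets equimolar GST-E1A and His-CtBP (5X stock 125 nM each) for 2 h, 37 °C. Beads (5X, 50 ug/mL) then 1 h, 37 °C, dark.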
G9a inh: blocks human histone lysine methyltransferase G9a; Q96KQ7; G9a H3K9 monomethylation, AlphaScreen, 2 h; Potency, µM (titrated, usually from 102 µM), inactives show top-dose activity, negative = inhibition, actives largely listed as inhibitors; 8.8% of 350,000 active; AID 504332; note: potency is the fitted concentration of half-maximal effect; % is set by controls: 0 for no effect and ±100 for the full control effect; nearly all actives have a fitted effect of over 75% in size
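Signal arises when biotinylated H3K9 peptide, once monomethylated, bridges streptavidin donor and antibody-captured acceptor beads. Enzyme at 20 nM was preincubated 15 min with test compounds; peptide 500 nM and SAM 20 uM then reacted for 2 h.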
HP1b binding inh: blocks HP1-beta chromodomain binding to methylated histone tails; Potency, µM (top dose mostly 114 µM), for inactives: at the top dose activity change, negative = inhibition, actives largely listed as inhibitors; AlphaScreen HP1-beta / biotin-H3K9me3 peptide binding; AID 540317; 0.56% of 390,000 active; P83916; note: potency is the fitted concentration of half-maximal effect; nearly all actives have a fitted effect of over 70% in size
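HP1-beta protein (50 nM final) preincubated 30 min at room temperature with biotinylated H3(1-18)K9me3 peptide (50 nM) in PBS pH 7.4, 0.01% Tween-20, then compound added for 30 min. AlphaScreen streptavidin donor/nickel chelate acceptor beads (10 ug/mL final), 30 min dark, luminescence read.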
Six1-Eya2 inh: inhibitors of human Six1/Eya2 interaction; AlphaScreen GST-Six1/His-Eya2 binding, biochemical; stronger effect = lower value; activity change, % (no concentration beside the values); 0.56% of 360,000 active; AID 651725; in the data active = activity change below about -65%; inconclusive = mostly about -30% to -63%; note: % is set by controls: 0 for no effect and ±100 for the full control effect
Target sequence (O00167 whole entry, looked up): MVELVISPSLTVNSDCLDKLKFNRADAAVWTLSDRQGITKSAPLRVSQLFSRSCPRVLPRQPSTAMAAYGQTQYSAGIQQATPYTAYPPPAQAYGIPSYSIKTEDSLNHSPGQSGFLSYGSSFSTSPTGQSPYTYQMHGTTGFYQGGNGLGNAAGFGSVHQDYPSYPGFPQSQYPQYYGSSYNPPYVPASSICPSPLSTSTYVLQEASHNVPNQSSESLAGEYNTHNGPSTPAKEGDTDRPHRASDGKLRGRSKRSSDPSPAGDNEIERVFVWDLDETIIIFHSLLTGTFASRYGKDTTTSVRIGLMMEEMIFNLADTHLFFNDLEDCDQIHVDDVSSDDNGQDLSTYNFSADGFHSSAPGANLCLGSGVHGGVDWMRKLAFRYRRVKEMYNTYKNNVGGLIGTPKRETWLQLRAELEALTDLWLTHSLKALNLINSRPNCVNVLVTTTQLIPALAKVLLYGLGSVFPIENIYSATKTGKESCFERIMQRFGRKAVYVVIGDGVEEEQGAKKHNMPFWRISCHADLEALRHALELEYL
Target sequence (Q15475 whole entry, looked up): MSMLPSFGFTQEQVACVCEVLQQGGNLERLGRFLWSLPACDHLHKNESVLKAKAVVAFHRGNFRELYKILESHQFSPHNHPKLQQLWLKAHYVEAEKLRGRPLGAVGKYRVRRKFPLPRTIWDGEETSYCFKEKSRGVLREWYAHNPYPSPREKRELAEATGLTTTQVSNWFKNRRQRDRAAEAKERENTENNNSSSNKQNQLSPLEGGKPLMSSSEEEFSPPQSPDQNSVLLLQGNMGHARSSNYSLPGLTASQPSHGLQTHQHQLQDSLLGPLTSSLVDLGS
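GST-Six1 + His-Eya2 (5X stock: 250/500 nM); Tris pH 8.0, 300 mM NaCl, 0.05% BSA, 0.02% Tween 20; GSH donor/Ni acceptor beads; 1 h 37 °C dark; AlphaScreen readout.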
* = called active by the depositor; ! = not confirmed by another sample; [ ] = dose if it differs, or a comment. This is a sample that favours compounds with a hit; in the whole collection about 10% have one here. Unless noted, calls come from the whole dose curve; as a rule, active = well fitted inhibition curve with a large enough effect; inconclusive = small, poorly fitted or top-dose-only effect; inactive = no such curve, though single readings can be large or run the other way.

`CCCCC/C=C\C/C=C\C/C=C\C/C=C\CCCC(=O)O` gave BAZ2B block -7.0% and G9a inh 15.8µM*!.
`COc1ccc2c(c1)C13CCCCC1C(C2)N(C)CC3` (stereo not drawn) gave G9a inh 19.8%[12.7 µM].
`CN1CCC2(CC1)C(C#N)=C(N)NC(S)=C2C#N` gave BAZ2B block inconclusive, JMJD2A Tudor inh 3.98µM*, CtBP-E1A blk inconclusive, G9a inh 6.31µM*, HP1b binding inh -17.0% and Six1-Eya2 inh inconclusive.
Cc1cccc(Cn2c(SCc3ccc(C(=O)NC4CCCCC4)cc3)nc3cccnc32)c1 was read as BAZ2B block -8.5%, JMJD2A Tudor inh -21.1%, G9a inh inconclusive and HP1b binding inh -2.7%.
Screening CN1C(=O)N(C)C(=O)C(CCc2ccncc2)(CCc2ccncc2)C1=O returned BAZ2B block -3.1%, JMJD2A Tudor inh -12.0%, CtBP-E1A blk -0.1, HP1b binding inh 16.4% and Six1-Eya2 inh 4.5.
O=C(NCCc1ccc(Cl)cc1)c1ccc(CNc2c(N3CCOCC3)c(=O)c2=O)cc1 was read as BAZ2B block -0.8%, JMJD2A Tudor inh -6.7%, G9a inh -1.8%, HP1b binding inh 53.5% and Six1-Eya2 inh 0.2.
`CCN(CC)Cc1c[nH]c2ccccc12` gave BAZ2B block inconclusive, JMJD2A Tudor inh -29.6%, CtBP-E1A blk 7.6, G9a inh inconclusive, HP1b binding inh 1.0% and Six1-Eya2 inh -0.6.
Screening COc1ccccc1CNCc1cc(OC)c(OC)cc1OC returned BAZ2B block 50.1µM*, JMJD2A Tudor inh 2.51µM*, CtBP-E1A blk 0.6, G9a inh 3.16µM*, HP1b binding inh inconclusive and Six1-Eya2 inh -0.2.
O=c1c2cc([N+](=O)[O-])ccc2nc(CN2CCOCC2)n1-c1ccccc1F was read as BAZ2B block -35.9% and G9a inh 2.82µM*.
`NC(=O)C1=CN(C2OC(COP(=O)(O)OP(=O)(O)OC[C@H]3O[C@@H](n4cnc5c(N)ncnc54)[C@H](OP(=O)(O)O)[C@@H]3O)C(O)C2O)C=CC1` (stereo partly drawn) gave G9a inh 10.6µM*.
Screening CCc1ccc(-n2nc(C)c3c2NC(=O)CSC3c2ccc(OC)cc2OC)cc1 (stereo not drawn) returned BAZ2B block 7.7%, JMJD2A Tudor inh 25.8%, G9a inh 8.7%[59 µM] and HP1b binding inh 52.2%.
COc1ccc(N2C(=O)NC(=O)/C(=C/c3ccc(N4CCOCC4)cc3)C2=O)cc1 was read as BAZ2B block -6.0% and G9a inh 50.1µM*.
`O=C(N/N=C/c1c(O)n(Cc2ccccc2)c(=O)[nH]c1=O)c1ccccc1O` gave BAZ2B block inconclusive, JMJD2A Tudor inh inconclusive, CtBP-E1A blk 0.2, G9a inh inconclusive, HP1b binding inh 11.6% and Six1-Eya2 inh -88.8*.
Screening CCCc1cc(N2CCN(c3ccc(OC)cc3)CC2)n2cnnc2n1 returned BAZ2B block inconclusive, JMJD2A Tudor inh -25.5%, G9a inh inconclusive and HP1b binding inh 14.7%.
Cc1ccnc(-n2c(C)cc(C=C3C(=O)N(C)C(=S)N(C)C3=O)c2C)c1 was read as BAZ2B block inconclusive, JMJD2A Tudor inh inconclusive, CtBP-E1A blk -10.2, G9a inh 31.6µM*, HP1b binding inh inconclusive and Six1-Eya2 inh -4.2.
Screening CC(=O)OCC(=O)[C@@H]1CC[C@H]2[C@H]3CC[C@H]4C[C@@H](O)CC[C@]4(C)[C@@H]3C(=O)C[C@@]12C returned G9a inh 1.6%[5.15 µM].
COc1ccc(CN2C(=O)NC(=O)/C(=C\c3ccco3)C2=O)cc1 was read as BAZ2B block 28.2µM*, JMJD2A Tudor inh 44.7µM*, CtBP-E1A blk -6.3, G9a inh 28.2µM*, HP1b binding inh inconclusive and Six1-Eya2 inh -19.7.
For Cc1cc(Cc2c(O)[nH]c(=S)[nH]c2=O)ccc1OC(C)C the results were BAZ2B block -20.7%, JMJD2A Tudor inh 89.1µM*, G9a inh 8.91µM*, HP1b binding inh inconclusive and Six1-Eya2 inh 3.2.
Screening CN(Cc1ccc(OC(F)F)cc1)C(=O)c1ccccc1Sc1ccccc1C#N returned JMJD2A Tudor inh 7.4%, CtBP-E1A blk -0.1, HP1b binding inh 47.4% and Six1-Eya2 inh 2.4.
Screening Cc1c(C(=O)NCCC2=CCCCC2)oc2ccc(S(=O)(=O)N3CCC4(CC3)OCCO4)cc12 returned BAZ2B block 2.6%, JMJD2A Tudor inh -19.9%, CtBP-E1A blk -21.5, G9a inh 50.1µM*, HP1b binding inh 21.8% and Six1-Eya2 inh 11.9.
`CN(C)CCc1nc2ccccc2c(=O)n1-c1ccccc1` gave BAZ2B block 12.2% and G9a inh -26.0%[12.7 µM].
For CCCC[N+]12CCC(CC1)C(=C(c1ccccc1)c1ccccc1)C2 the results were BAZ2B block 50.1µM*, JMJD2A Tudor inh inconclusive, CtBP-E1A blk 2.7, G9a inh 10µM*, HP1b binding inh inconclusive and Six1-Eya2 inh 9.8.
Screening CC(C)N(Cc1ccccc1)C(=O)CCS(=O)(=O)c1ccc2c(c1)oc(=O)n2C returned BAZ2B block -18.8%, JMJD2A Tudor inh -4.1%, CtBP-E1A blk -3.5, G9a inh 70.8µM*, HP1b binding inh 51.0% and Six1-Eya2 inh 2.6.
`CSCC[C@H](NC(=O)[C@H](Cc1ccccc1)NC(=O)CNC(=O)CNC(=O)[C@@H](N)Cc1ccc(O)cc1)C(=O)O` gave G9a inh 45.0%[59 µM].
For CC(C)=CCCC1(C)C=Cc2c(O)c3c(c(CC=C(C)C)c2O1)OC12C(=CC4CC1C(C)(C)OC2(C/C=C(/C)C(=O)O)C4=O)C3=O (stereo not drawn) the results were G9a inh -38.6%[2.33 µM].
Screening CC(C)(C)C1CCc2onc(C(=O)O)c2C1 (stereo not drawn) returned BAZ2B block -19.1%, JMJD2A Tudor inh -4.9%, CtBP-E1A blk 5.6, G9a inh 0.3%, HP1b binding inh 42.4% and Six1-Eya2 inh 2.0.
For CN1C(=O)C(=Cc2cccnc2)C(=O)N(C)C1=O the results were BAZ2B block -4.8%, JMJD2A Tudor inh -8.3%, CtBP-E1A blk 0.1, HP1b binding inh 13.1% and Six1-Eya2 inh -18.4.
